Our source for the Potency, max response and outcome values is PubChem BioAssay (NCATS).

In one assay the test system is TAB165. Kind of assay: qHTS profiling for inhibitors of Plasmodium falciparum proliferation (AID 504749). Further: potency means the concentration at half of the fitted maximal effect. The following applies: P. falciparum in erythrocytes, SYBR Green DNA, 72 h; series mostly up to 28.7 µM. The gist of the method: (§1)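 In a 72 h erythrocytic culture (37 C, humidified, 5% CO2) at 2.5% hematocrit and 0.3% starting parasitemia, compounds were tested; SYBR Green I in detergent lysis buffer stained parasite DNA overnight.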
For orientation: qHTS replaces the single test concentration by a dilution series.

Another assay concerns W2. The description is as above. Conditions: P. falciparum in erythrocytes, SYBR Green DNA, 72 h; series mostly up to 28.7 µM. An outline of the steps: as §1
The next assay relates to CRL-7250. Kind of assay: Cytotoxic Profiling of Annotated Libraries Using Quantitative High-Throughput Screening (AID 1296008). Further: potency means the concentration at half of the fitted maximal effect. On max response: on the % scale 0 is the no-effect control and ±100 the full control effect. Conditions: Five cell lines viability, CellTiter-Glo ATP luminescence, 48-72 h; max response: hits give low values. The gist of the method:
(§2)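 Cytotoxicity was measured as CellTiter-Glo ATP luminescence, read after 10 min at room temperature. Compound treatment of the cells lasted 48 or 72 hr at 37 degrees Celsius in a qHTS format.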
Background: In ATP-based viability assays light output follows the ATP content of the culture.

Assay [1] has as its system HaCat. Described as above. The following applies: Five cell lines viability, CellTiter-Glo ATP luminescence, 48-72 h; max response: hits give low values. The gist of the method:
as §2

For another assay, the system named is KB-3-1. The assay is described as above. Conditions: Five cell lines viability, CellTiter-Glo ATP luminescence, 48-72 h; max response: hits give low values. The gist of the method: as §2
The next assay concerns NIH3T3. Described as above. The following applies: Five cell lines viability, CellTiter-Glo ATP luminescence, 48-72 h; max response: hits give low values. The gist of the method: as §2
The subject of assay [2] is HACAT. Briefly: qHTS assay to identify novel small-molecules to repurpose for Merkel cell carcinoma treatment (AID 1296009). The following applies: MCC and control cell lines, CellTiter-Glo viability, 72 h. The gist of the method:
(§3)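 Cell viability measured by CellTiter-Glo following 72 hr compound treatment at 37 degree celsius, with NPC and MIPE libraries tested in 8- and 11-point concentration series.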

Another assay concerns HEK293T. The assay is described as above. The following applies: MCC and control cell lines, CellTiter-Glo viability, 72 h. The gist of the method: as §3
In the next assay the test system is MCC-13. Described as above. Conditions: MCC and control cell lines, CellTiter-Glo viability, 72 h; series mostly up to 46 µM. The gist of the method:
as §3

A further assay concerns HEK293. Kind of assay: Cytotoxic Profiling of Annotated Libraries Using Quantitative High-Throughput Screening (AID 1296008). Further: potency means the concentration at half of the fitted maximal effect. On max response: on the % scale 0 is the no-effect control and ±100 the full control effect. Conditions: Five cell lines viability, CellTiter-Glo ATP luminescence, 48-72 h; max response: hits give low values. An outline of the steps:
as §2

Setting [3] is: at 44.8 µM (top of the series) unless noted.

Values joined by “and” are separate entries in the source; they are usually repeats but may differ in a detail not shown here. Identical values can stand only once. Results filed as inconclusive are left out. Unmarked numbers belong to inactive results. Active and inactive are the calls of the source. The call rests on the fitted dose curve; in most records, active means well fitted inhibition curve with a large enough effect; inconclusive means small, poorly fitted or top-dose-only effect; inactive means flat fitted curve, though single readings scatter.
Further: nearly all actives have a fitted effect of over 60% in size.

Turning to `NC(N)=NC(N)=NCCc1ccccc1`, the Potency result in the assay on TAB165 and in the assay on W2 was “inactive” in each case.

For the molecule `COc1nc(N)nc2c1ncn2[C@@H]1O[C@H](CO)[C@@H](O)[C@@H]1O`, the Potency result in the assay with TAB165, with W2 and in the assay with MCC-13 was “inactive” throughout. Further, the max response in the assay with CRL-7250 is -2.22% and 4.78%; with NIH3T3 it was -9.88% and 4.97%. Also, the call in the assay with HaCat [1], with KB-3-1, in the assay on HACAT [2] (setting [3]) and with HEK293T (setting [3]) was inactive.

With `C[C@@H]1C[C@H]2[C@@H]3CCC4=CC(=O)C=C[C@]4(C)[C@@]3(Cl)[C@@H](O)C[C@]2(C)[C@@]1(OC(=O)c1ccco1)C(=O)CCl`, the max response with CRL-7250 was -41.7%; in the assay with HaCat [1] it was -15.9%; with KB-3-1 it was 4.51% and 5.24%. Moreover, in the assay with MCC-13, the Potency result was “inactive”.

With `CCc1c2c(nc3ccc(OC(=O)N4CCC(N5CCCCC5)CC4)cc13)-c1cc3c(c(=O)n1C2)COC(=O)[C@]3(O)CC`, in the assay on TAB165, the Potency entry is “inactive”. Besides, the Potency in the assay with HEK293 was 7.5 µM (active) and 1.05 µM (active); in the assay with HaCat [1], 23.7 µM (active) and 4.18 µM (active); in the assay with NIH3T3, 14.8 µM (active). Besides, the max response in the assay with KB-3-1 was 43.3%.

For `N=C(N)c1ccc(OCCCCCOc2ccc(C(=N)N)cc2)cc1`, the Potency in the assay on TAB165 was 0.501 µM (active); with W2 it was 0.478 µM (active).

`OCc1ccc(-c2nn(Cc3ccccc3)c3ccccc23)o1`: the call in the assay on KB-3-1 was inactive. Moreover, in the assay with MCC-13, the Potency entry is “inactive”.

For `Nc1ccc(S(=O)(=O)Nc2ccccn2)cc1`, the Potency entry in the assay on TAB165, in the assay on W2 and in the assay with MCC-13 was “inactive” each time. For the same molecule, the result with HACAT [2] (setting [3]) and in the assay on HEK293T (setting [3]) was inactive.

Take `CN(CCOc1ccc(CC2SC(=O)NC2=O)cc1)c1ccccn1` (centres undefined): the Potency entry in the assay on TAB165, in the assay on W2 and in the assay on MCC-13 was “inactive” throughout. Further, the max response in the assay with CRL-7250 was 0.739%; in the assay with KB-3-1 it was -1.01% and -2.41%; in the assay with NIH3T3, 0.939%. Further, the molecule was classed as inactive in the assay with HaCat [1], with HACAT [2] (setting [3]) and in the assay on HEK293T (setting [3]).

For the molecule `C1CCC(C(CC2CCCCN2)C2CCCCC2)CC1` (centres undefined), the Potency in the assay on TAB165 was 10 µM (active); in the assay with W2, 1.69 µM (active); with HEK293, 26.4 µM (active). Moreover, the Potency result in the assay on MCC-13 was “inactive”.

For the molecule `CCCCc1oc2ccc(NS(C)(=O)=O)cc2c1C(=O)c1ccc(OCCCN(CCCC)CCCC)cc1`, the Potency with HEK293 was 11.6 µM (active); in the assay with HaCat [1] it was 23.7 µM (active); in the assay with KB-3-1, 23.1 µM (active); in the assay with NIH3T3 it was 9.44 µM (active). Further, in the assay on MCC-13, the Potency result is “inactive”.

As to `CC(C)(C#N)c1cc(Cn2cncn2)cc(C(C)(C)C#N)c1`, the Potency entry in the assay on TAB165, in the assay on W2 and with MCC-13 was “inactive” each time.

Turning to `O=C(O)c1ccc(-n2nc(-c3ccccc3O)nc2-c2ccccc2O)cc1`, in the assay on HaCat [1], the max response is 2.92% and the result was inactive. In addition, the molecule was called inactive in the assay on HACAT [2] (setting [3]). In the assay on MCC-13, the Potency entry was “inactive”.

With `CNC(=O)c1cc(Oc2ccc(NC(=O)Nc3ccc(Cl)c(C(F)(F)F)c3)cc2)ccn1`, the Potency in the assay with TAB165 is 5.62 µM (active); in the assay with W2, 15.1 µM (active); in the assay with KB-3-1 it was 14.8 µM (active) and 6.51 µM (active); in the assay on NIH3T3, 23.5 µM (active). Also, in the assay with HaCat [1], the max response was -11.7% and -12.9%. Moreover, the Potency entry with MCC-13 was “inactive”.

In the case of `N[C@@H](C(=O)N[C@@H]1C(=O)N2C(C(=O)O)=C(Cl)CS[C@H]12)c1ccccc1`, the Potency result in the assay with TAB165, in the assay on W2 and in the assay with MCC-13 was “inactive” throughout. Moreover, the max response with CRL-7250 was 3.96% and -9.13%; in the assay with KB-3-1, 16.8% and 8.23%. In addition, the result in the assay on HaCat [1], in the assay on NIH3T3, in the assay with HACAT [2] (at 9.27 µM (top of the series)), in the assay with HACAT [2] (at 44.8 µM (top of the series)), with HEK293T (at 9.27 µM (top of the series)) and in the assay on HEK293T (at 44.8 µM (top of the series)) was inactive.

As for `Oc1c(Cl)cc(Cl)c2cccnc12`, the Potency in the assay with TAB165 was 10 µM (active); in the assay with NIH3T3, 23.7 µM (active). For the same molecule, the max response in the assay with KB-3-1 was -16.3%. In addition, the Potency entry in the assay with MCC-13 was “inactive”.

With `CCCCCCNC(=O)n1cc(F)c(=O)[nH]c1=O`, the Potency in the assay on TAB165 was 10 µM (active); in the assay on W2, 4.78 µM (active); with HEK293, 7.5 µM (active) and 13.2 µM (active); in the assay with NIH3T3, 1.5 µM (active) and 3.72 µM (active). Further, the max response in the assay on HaCat [1] is -37.7%; in the assay on KB-3-1, -8.63% and -17%. Besides, the Potency entry in the assay with MCC-13 is “inactive”.

With `CN1CCN(c2c(F)cc3c(=O)c(C(=O)O)cn(CCF)c3c2F)CC1`, the Potency entry in the assay with TAB165 and with W2 was “inactive” throughout.

Regarding `COc1ccc2cc3[n+](cc2c1OC)CCc1cc2c(cc1-3)OCO2`, the Potency in the assay on TAB165 was 0.794 µM (active); in the assay on W2, 0.601 µM (active); in the assay with CRL-7250, 1.06 µM (active) and 4.18 µM (active); with KB-3-1, 20.6 µM (active) and 13.2 µM (active). For the same molecule, the max response in the assay on NIH3T3 was -15.5% and -8.88%. Further, the Potency result in the assay on MCC-13 was “inactive”.

Turning to `COc1cc(NCc2ccc3nc(N)nc(N)c3c2C)cc(OC)c1OC`, the Potency is 1.12 µM (active) in the assay on TAB165; 0.301 µM (active) with W2; 4.18 µM (active) and 53.1 nM (active) in the assay on HEK293; 1.06 µM (active) with HaCat [1]; 3.32 µM (active) and 326 nM (active) in the assay with KB-3-1; 3.72 µM (active) and 66.8 nM (active) with NIH3T3. In addition, in the assay on MCC-13, the Potency entry is “inactive”.

As to `Cc1nnc(NS(=O)(=O)c2ccc(N)cc2)s1`, the Potency result with TAB165 and with W2 was “inactive” each time.
